Screening data: PubChem BioAssay, National Center for Advancing Translational Sciences (NCATS)
POLH inh: blocks human DNA polymerase eta activity. Q9Y253. hit rate 1.2% among 390,000. recombinant Pol eta, fluorescent DNA replication assay. Potency, µM (series often up to 114 µM), without a hit: top-dose activity change, negative = inhibition, most hits filed as inhibitors; further: on the % scale 0 is the no-effect control and ±100 the full control effect
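Pol eta at 10 nM preincubated with compounds 15 min at room temperature; reaction started with fluorescent substrate (50 nM final) and read kinetically at 0 and 10 min.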
POLK inh: inhibitors of human DNA polymerase kappa | hit rate 0.53% among 400,000 | purified Pol kappa, fluorescent DNA synthesis assay, 10 min | Q9UBT6 | Potency, µM (top dose mostly 107 µM), without a hit: at the highest dose activity, negative = inhibition, hits mostly inhibitors; further: on the % scale 0 is the no-effect control and ±100 the full control effect
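Inhibition of 10 nM Pol kappa is measured by a fluorescent read-out at 0 and 10 min following addition of 50 nM substrate (final), with a 15-min room-temperature compound preincubation.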
FEN1 inh: human FEN1 inhibition. P39748. Recombinant FEN1 flap cleavage, fluorescence, 15 min. Potency, µM (doses to about 114 µM), inactives show top-dose activity change, negative = inhibition, actives largely listed as inhibitors. hit rate 0.35% among 390,000. AID 588795; further: on the % scale 0 is the no-effect control and ±100 the full control effect; nearly all actives have a fitted effect of over 65% in size
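Potency values derive from four-parameter Hill fits of normalized qHTS data. The reaction used 10 nM FEN1 preincubated 15 min at room temperature with compound, then 50 nM DNA substrate, read at 0 and 15 min.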
Pol beta inh: blocks human DNA polymerase beta activity. P06746. Pol beta primer extension/strand displacement, fluorescence kinetic. Potency, µM (series often up to 114 µM), without a hit: top-dose activity change, negative = inhibition, usual class: inhibitors. hit rate 1.3% among 340,000. AID 485314; further: on the % scale 0 is the no-effect control and ±100 the full control effect
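10 nM enzyme + cpd, 15 min RT; start with substrate 50 nM final; read 0 min and after 10 min RT. Corrected, normalized data; 4-parameter Hill curve fit.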
WRN helicase inh: inhibitors of human WRN helicase; Q14191; WRN helicase unwinding, fluorescent forked duplex, kinetic; Potency, µM (top dose mostly 114 µM), for the others: at the highest dose activity change, negative = inhibition, actives largely listed as inhibitors; hit rate 0.46% among 360,000; AID 651768; further: on the % scale 0 is the no-effect control and ±100 the full control effect; nearly all actives have a fitted effect of over 55% in size
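WRN at 20 nM final was preincubated with compound for 15 min at room temperature; reaction started with 100 nM forked duplex oligonucleotide carrying fluorophore and quencher plus 2 mM ATP (final). Unwinding followed kinetically by red fluorescence (ex 525/em 598 nm).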
POLI inh: DNA polymerase iota (human) inhibition. Q9UNA4. Pol iota fluorescent replication assay, 10 min. Potency, µM (doses to about 115 µM), for the others: at the top dose activity, negative = inhibition, actives largely listed as inhibitors. hit rate 1% among 390,000. AID 588590
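Pol iota at 10 nM preincubated 15 min with compounds at room temperature; reaction started with fluorescent substrate, 50 nM final. Fluorescence read kinetically at 0 and 10 min; buffer-only wells as negative control.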
* hit, by the source's call; u = inconclusive; x = not tested or not shown; [ ] = another dose, or the depositor's remark. The list is not random: actives were taken first. Their share in the collection is about 2.4%. The call rests on the fitted dose curve; in most records, active means well fitted curve in the direction sought with a large enough effect; inconclusive means small, poorly fitted or top-dose-only effect, or another doubt; inactive means no such curve, though single readings can be large; an effect the other way counts as inactive or inconclusive. Potency means the concentration at half of the fitted maximal effect.

SMILES	POLH inh	POLK inh	FEN1 inh	Pol beta inh	WRN helicase inh	POLI inh
CN(C1=C(NC(=O)c2ccccc2)C(=O)c2ccccc2C1=O)C1CCS(=O)(=O)C1 (centres undefined)	79µM*	6%[60.1 µM]	2%	u	-1%	7.9µM*
CC(C)N1C(=O)S/C(=C/c2ccccc2OCc2ccc(C(=O)O)cc2)C1=O	89µM*	u	u	1%	-13%	u
O=C(N/N=C\c1ccncc1)c1ccc(Br)s1	-10%	8%	-5%	-19%	-5%	21%
COc1ccc(-n2c3c(c(=O)[nH]c2=O)C(NC(=O)c2ccccc2Cl)(C(F)(F)F)C(=O)N3)cc1 (centres undefined)	-5%	-16%	1%	-4%	x	-1%
Cc1ccc(-c2nc3ncccc3o2)cc1NC(=O)c1ccc([N+](=O)[O-])o1	-10%	-10%	-21%	-6%	4%	-2%
O=C(Nc1ccc(C2=NCCN2)cc1)c1ccc(C(=O)Nc2ccc(C3=NCCN3)cc2)c([N+](=O)[O-])c1	u	45µM*	40µM*	2.2µM*	u	10µM*
Cc1cc(C)nc(N2CCCC(C(=O)Nc3ccc4c(c3)OCCO4)C2)n1 (centres undefined)	-12%	-4%	-23%	24%	-5%	-10%
COc1ccc(CC(=O)OCC(=O)Nc2ncc(Cl)c(C)c2Cl)cc1	20µM*	-38%	-7%	x	-24%	u
O=C(CCS(=O)(=O)c1ccc(Br)cc1)Nc1ccc(F)cc1F	-9%	-10%[60.1 µM]	-11%	15%	x	-6%
Cc1ccc(NC(=O)c2cc(=O)n(Cc3ccccc3)c(=O)[nH]2)cc1C	-29%	1%	6%	40µM*	-3%	u
CCOC(=O)c1ccc(NC(=O)CC2Nc3cccc4cccc(c34)NC2=O)cc1 (centres undefined)	-20%	14µM*	u	-3%	x	3.5µM*
Oc1ccc(N=C/C=C/c2cccc(Br)c2)cc1-c1nc2ccccc2s1	u	-38%	-11%	13µM*	u	10µM*
COc1ccccc1C(=O)Nc1onc2c1CCCC2	-13%	11%	-6%	0%	x	9%
Clc1cccc(Cl)c1C1Nc2cccc3cccc(c23)N1	-4%	-39%	-15%	-59%	-10%[57.1 µM]	35µM*
COc1ccccc1NC(=O)c1cc2c(CO)cnc(C)c2oc1=Nc1ccccc1	-18%	-6%	-2%	6%	4%	70%
Cc1ccc(-c2ccc(CN3C(C)C(=O)N(Cc4cn(Cc5ccco5)nn4)CCS3(=O)=O)cc2)cc1 (centres undefined)	-14%	x	x	x	-9%	x
O=C1c2cccnc2C(=O)N1C1CCCCC1	-5%	8%	-6%	17%	3%	8%
CC(=O)N1CCc2cc(Br)cc(S(=O)(=O)N3CCC(C(=O)Nc4cccc(C)c4C)CC3)c21	-16%	-23%	19%	45µM*	x	u
O=C(COC(=O)c1cc(S(=O)(=O)N2CCc3ccccc3C2)ccc1Cl)NCc1ccco1	20µM*	u	-18%	40µM*	u	u
O=C(c1ccc2ncsc2c1)N1CCCCC1	-12%	-6%	0%	11%	-2%	-2%
COc1cc(C=C2C(=O)C=CC2=O)ccc1O	x	x	x	x	10µM*	x
O=C(CSc1ccc2ccccc2c1)N1CCN(c2ccc(O)cc2)CC1	-17%	-3%	-19%	1%	-2%	11%
COc1cc(/C=C/C(=O)OCC(=O)NCc2ccco2)ccc1OC(F)F	-15%	-7%	-1%	17%	-16%	22%
O=C(Nc1ccccc1Sc1ccccc1)c1ccc(F)cc1	-26%	-14%[60.1 µM]	-23%	0%	-2%	1%
CCCOc1ccc(/C(O)=C2/C(=O)C(=O)N(CCCN3CCOCC3)C2c2ccncc2)cc1 (centres undefined)	x	x	x	13µM*	x	x
SMILES	POLH inh	POLK inh	FEN1 inh	Pol beta inh	WRN helicase inh	POLI inh
O=C(CSc1nc(NS(=O)(=O)c2ccccc2)cc(=O)[nH]1)Nc1ccccc1C(F)(F)F	-3%	-4%	1%	3%	-10%[57.1 µM]	4%
COc1ccc(C(=O)NC(c2ccccc2Cl)c2cc(Cl)c3cccnc3c2O)cc1 (centres undefined)	u	6%	7%	u	x	1%
CC(=O)NS(=O)(=O)c1ccc(NC(=O)/C=C/c2ccco2)cc1	-1%	-15%	8%	u	-10%	62%
CC(=O)NC1=NN(C(C)=O)C(C)(c2ccccc2)S1 (centres undefined)	-2%	-8%[60.1 µM]	-3%	7.1µM*	-7%	7%
O=C1NNC(c2ccccc2)=N/C1=C\c1ccccc1Cl	-32%	1%	2%	-3%	-34%	u
O=C(CSc1ccccn1)Nc1cccc(NC(=O)CSc2ccccn2)n1	-6%	-19%	-15%	10µM*	-12%	u
Cc1ccc(S(=O)(=O)N2CCOCC2)cc1NC(=O)COC(=O)c1ccc(Cl)s1	-17%	-9%	-4%	x	-10%	83%
CS(=O)(=O)N(CC(=O)NCc1ccco1)c1ccc(OCc2ccccc2)cc1	-13%	-13%	-7%	16µM*	-9%	u
CCN(CCCNC(=O)c1cc2cc3ccc(OC)cc3nc2s1)c1cccc(C)c1	u	u	u	4µM*	x	79µM*
CCCCNS(=O)(=O)c1cc(-c2nn(C)c(=O)c3ccccc23)ccc1C	u	u	-13%	35µM*	-4%[11.6 µM]	u
COc1ccccc1C(=O)Nc1ccnn1C1CCN(Cc2cnc(N(C)C)s2)CC1	-9%	1%	18%	89µM*	5%	17%
CN(CC(=O)Nc1ccc(Cl)c(C(F)(F)F)c1)C(=O)c1cn2ccccc2n1	-23%	-5%	-6%	x	7%	-15%
O=C(O)Cc1ccc(C(=O)CSc2ccccc2)s1	20µM*	u	-32%	16µM*	u	25µM*
Cc1cc(=O)[nH]c(/N=C(\N)Nc2ccc3c(c2)OCCO3)n1	-15%	-9%	-6%	-4%	2%	24%
CCOCC(=O)Nc1cccc(-c2nc3cccnc3s2)c1C	-16%	-3%	15%	0%	3%	25%
COc1cc2ncc(C(=O)c3ccc(C)cc3)c(N3CCCCC3)c2cc1OC	-6%	-7%	-9%	12%	x	-13%
Cc1ccc(-c2csc(NC(=S)NC(=O)/C=C/c3ccco3)n2)cc1	-3%	u	-16%	4%	-22%	50µM*
C#CCOCCOCCOCCNc1nc(N2CCN(C(=O)[C@H](Cc3ccc(O)cc3)n3cc([C@@H](N)CC(C)C)nn3)CC2)nc(N2CCN(C(=O)[C@H](Cc3ccc(O)cc3)n3cc([C@@H](N)CC(C)C)nn3)CC2)n1	x	x	x	32µM*	x	x
CCOc1ccc2oc(=O)cc(CN3CCN(C(=O)c4cccc(Cl)c4)CC3)c2c1	8%	-10%	0%	-11%	x	-15%
CN(C)CCNC(=O)c1cccc2[nH]c(-c3ccncc3)nc12	15%	-33%	45µM*	x	4%[11.6 µM]	u
COC(=O)[C@H](CCSC)NC(=O)Nc1cccc(C)c1C	4%	-17%	-2%	19%	-1%	10%
COC(=O)c1[nH]c2cccc(OC)c2c1NC(=O)CN1CCC(C(N)=O)(N2CCCCC2)CC1	-11%	-5%	0%	11%	-1%	10%
